# An excerpt weighted towards active compounds, which were near 6.7% of everything screened.
# BoNT-F LC inh: blocks Botulinum neurotoxin F light chain protease. AID 588497. Multiplex microsphere protease cleavage assay, flow cytometry. 360,000 compounds, 0.22% hits. inhibition, % at 10 µM; in the data active means inhibition above about 35%, passing the limit was not always enough; inconclusive means no clear call, values can overlap the other calls
# Anthrax LF inh2: inhibitors of Bacillus anthracis lethal factor protease; multiplex microsphere protease cleavage assay, LF; inhibition, % at 10 µM; 360,000 compounds, 0.12% hits
# GDH-TPI inh: GDH-TPI coupled enzyme inhibition counter-screen | 360,000 compounds, 1.2% hits | GDH-TPI coupled enzyme counterscreen, NADH absorbance | inhibition, % at 4.8 µM; in the data active means inhibition above about 30%
# Mtb FBA inh: inhibitors of M. tuberculosis fructose-bisphosphate aldolase; inhibition, % at 1 µM; P9WQA3; purified M. tuberculosis FBA, fluorescence read-out; 360,000 compounds, 2.3% hits; AID 588726; in the data active means inhibition above about 27%
# Target sequence (P9WQA3 whole entry, looked up): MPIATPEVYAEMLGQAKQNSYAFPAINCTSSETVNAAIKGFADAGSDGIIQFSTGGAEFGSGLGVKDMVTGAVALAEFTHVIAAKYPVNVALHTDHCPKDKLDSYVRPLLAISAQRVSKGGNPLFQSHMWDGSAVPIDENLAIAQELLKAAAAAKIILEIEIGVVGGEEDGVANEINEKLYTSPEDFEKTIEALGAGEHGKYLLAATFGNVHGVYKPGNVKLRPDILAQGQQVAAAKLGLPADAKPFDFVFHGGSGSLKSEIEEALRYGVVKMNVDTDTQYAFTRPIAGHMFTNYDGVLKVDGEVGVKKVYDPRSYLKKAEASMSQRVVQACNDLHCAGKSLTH
# Autofluor counter: compound fluorescence in toxin protease inhibitor counterscreen; compound autofluorescence counterscreen, microsphere flow cytometry; active compounds read high; fluorescence intensity (test concentration not listed); 360,000 compounds, 3.1% hits; in the data active means fluorescence intensity above about 16000; inconclusive means no clear call, values can overlap the other calls
# BoNT A protease: blocks Botulinum neurotoxin A light chain protease | multiplex microsphere protease substrate cleavage, flow cytometry | inhibition, % at 10 µM | 360,000 compounds, 0.17% hits
# Hits are given with their value; - = inactive; ? = inconclusive; . = no result shown; + = active, no number. Unless noted, no stated cut-off is given here; in the data, active means inhibition above about 30%; inconclusive means no clear call, values can overlap the other calls; inactive means below that.
SMILES,BoNT-F LC inh,Anthrax LF inh2,GDH-TPI inh,Mtb FBA inh,Autofluor counter,BoNT A protease
CCC(CC)NCc1c[nH]c2ccccc12,-,-,-,-,-,-
CCc1cc(=O)oc2c3c(cc(OCC(=O)NCCCn4ccnc4)c12)OC(C)(C)CC3,-,-,-,164,-,-
Cn1c(/C(C#N)=C/c2ccc(O)cc2)nc2ccccc21,-,-,36,-,-,-
O=S(=O)(c1ccc(-c2csc(Nc3ccc(Br)cc3)n2)cc1)N1CCCC1,-,-,-,-,-,-
CCOc1ccc(-c2nnc3sc(COc4ccccc4)nn23)cc1,-,-,-,-,-,-
COc1ccc(C(=O)CN2CCN(CCN3C(=O)c4cccc5cccc(c45)C3=O)CC2)cc1,-,-,46,-,-,-
CCOc1ccc(NC(=O)Nc2cc(C)ccc2F)cc1,-,-,-,-,16132,-
Cc1cc2n(n1)C(c1ccc3c(c1)OCO3)Nc1ccccc1-2 (stereo not drawn),-,-,-,-,21039,-
O=C1C2=C(SCCS2)C(=O)N1CCCO,-,-,-,-,-,-
CCOC(=O)C1=C(Cn2cnc3ccccc32)NC(=O)NC1c1cc(C)ccc1C (stereo not drawn),-,-,-,-,-,-
CCCNC(=O)c1cc(-c2ccc(OC)cc2)on1,-,-,-,-,16440,-
CNc1cncc(-c2ccc(C)cc2)n1,-,-,-,197.3,-,-
CCOC(=O)c1nn(-c2ccc(C)c(C)c2)cc1O,-,-,-,-,23047,-
CCNc1cc2oc(=O)c(CN3CCOCC3)c(C)c2cc1C,-,-,-,+,-,-
Cc1ccc(N(CC(=O)NC2CCCCC2)S(=O)(=O)c2c(C)nn(C)c2C)cc1,-,-,-,-,-,-
COc1ccc(NC(=O)CCn2c(=O)c3cccn3c3ccccc32)c(OC)c1,-,-,-,-,-,-
O=C(NCc1ccco1)c1cccc(-c2cncc3nccn23)c1,-,-,-,123,-,-
CNC(=O)C1CCC(=O)N1Cc1ccccc1Cl (stereo not drawn),-,-,-,-,23165,-
O=C(CN1CCN(Cc2ccc3c(c2)OCO3)CC1)Nc1ccc2c(c1)OCCO2,-,-,-,-,-,-
CCOC(=O)c1c(C)oc2ccc(OCc3cc(C(=O)OC)oc3C)cc12,-,-,-,-,-,-
CCOC(=O)c1cccnc1SC(CC)C(=O)NCc1ccco1 (stereo not drawn),-,-,-,-,24254,-
C=CCc1cc(C=O)cc(OCC)c1O,-,-,-,-,-,-
CN1c2ccccc2-c2nc3ccccc3n2C1c1cccs1 (stereo not drawn),-,-,-,+,-,-
Cc1cccc(C(=O)N/N=C2\CS(=O)(=O)N(C)c3ccsc32)c1,-,-,-,-,-,-
CSC[C@H](NC(=O)COc1cc2c(c3oc(=O)cc(C)c13)CCC(C)(C)O2)C(=O)O,-,-,-,+,-,-
SMILES,BoNT-F LC inh,Anthrax LF inh2,GDH-TPI inh,Mtb FBA inh,Autofluor counter,BoNT A protease
C(=N\N1CCN(Cc2cccc3ccccc23)CC1)/c1ccco1,-,-,-,-,-,-
Cc1[nH]nc(S(=O)CC(=O)O)c1[N+](=O)[O-] (stereo not drawn),-,-,-,-,-,-
O=C(Oc1ccc(/C=N/Nc2ccccc2)cc1)c1ccccc1,-,-,-,-,-,-
Cc1cc(SCC(=O)c2cccs2)nc2c(C)cccc12,-,-,-,-,16902,-
CCOC(=O)N1CCC(NC(=O)c2ccc3c(c2)N(Cc2ccc(C)cc2)CCS3)CC1,-,-,-,-,-,-
O=S(=O)(N=S(N1CCCCC1)N1CCCCC1)c1ccccc1,-,-,-,-,19826,?
CCCc1cc(=O)oc2cc(C)cc(OCc3nn[nH]n3)c12,-,-,-,128.3,-,-
COCCn1c(=NC(=O)c2ccc(S(=O)(=O)N3CCOCC3)cc2)sc2cc(S(N)(=O)=O)ccc21,-,-,33,-,-,-
N#Cc1c(-n2ccnc2)cccc1-n1ccnc1,-,-,-,-,21837,-
CCOC(=O)C1CCCN(C(=O)CCNC(=O)Cn2ccc3ccccc3c2=O)C1 (stereo not drawn),-,-,-,-,-,-
O=[N+]([O-])c1cc(Cl)ccc1Sc1cccc2cccnc12,-,-,-,-,-,-
Cc1c(OCc2nn[nH]n2)ccc2c3c(c(=O)oc12)CCCC3,-,-,-,124.4,22827,-
